DAX1 inh-1: inhibitors of DAX1 repression of SF-1 activated StAR promoter; actives 1.1% (n = 370,000); AID 652010; HEK293T StAR-luciferase reporter, SF-1/DAX-1 repression relief; inhibition, % at 6.8 µM;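 active = inhibition above the mean over all tested compounds plus 3 SD, cut at about 3.6% in these data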;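 also: higher inhibition means more luminescence from relief of DAX-1 repression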
hgDAF-12 ag: activates the H. glycines DAF-12 receptor ligand-binding domain; activation, % at 6.8 µM; HEK293 GAL4-hgDAF12 UAS-luciferase reporter, agonist luminescence; normalized to butyrate control; actives 1.8% (n = 370,000);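 active = activation above a cutoff set at the mean of all screened compounds plus 3 SD, cut at about 10% in these data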
SMARCA2 act: SMARCA2 function activation, primary screen; MG213 cells, MMTV-luciferase reporter, dexamethasone, overnight; activation, % at 9.1 µM; actives 1% (n = 370,000); in the data active = activation above about 7.8%
hcDAF-12 act: activates DAF-12 receptor from parasite H. contortus; HEK293 hcDAF-12 lit1-tk-luc reporter, luminescence; 0% DMSO, 100% Δ7-dafachronic acid; activation, % at 6.8 µM; actives 1.4% (n = 370,000); AID 652067;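 active = activation above the mean of all tested compounds plus 3 SD, cut at about 5.5% in these data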
ssDAF12 agonist: S. stercoralis DAF-12 activation, primary screen. AID 652126. HEK293 ssDAF-12/GRIP1 lit1-tk-luc reporter, luminescence; % of 3 µM dafachronic acid response. activation, % at 6.8 µM. actives 1% (n = 370,000);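 active = activation above the mean over all tested compounds plus 3 SD, cut at about 0.9% in these data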
DAX1 inh-2: inhibits human nuclear receptor DAX1 | P51843 | actives 0.99% (n = 340,000) | HEK293 Gal4-DAX1 luciferase reporter, luminescence | inhibition, % at 6.75 µM;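 active = inhibition above the mean over all tested compounds plus 3 SD, cut at about 4.2% in these data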;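 also: inhibition shows as a rise in luminescence from relieved DAX1 repression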
Target sequence (P51843 207-470 limits assumed): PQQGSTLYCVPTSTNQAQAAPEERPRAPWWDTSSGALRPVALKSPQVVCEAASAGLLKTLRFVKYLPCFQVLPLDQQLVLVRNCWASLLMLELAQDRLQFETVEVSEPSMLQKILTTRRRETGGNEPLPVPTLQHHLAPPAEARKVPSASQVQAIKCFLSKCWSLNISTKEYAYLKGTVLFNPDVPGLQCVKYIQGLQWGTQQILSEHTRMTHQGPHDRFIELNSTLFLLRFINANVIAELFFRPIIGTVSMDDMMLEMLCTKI
Of the large screens only hits and unclear results are named; the others gave an inactive call. In the library only some 4.8% were active in any assay of this set; here they are far more common.

CCn1c(/C=C\c2ccccc2C)nc2ccccc2c1=O	none
COc1ccc(OCCOc2ccccc2[N+](=O)[O-])cc1	ssDAF12 agonist 1.2
COc1ccc(-c2cc(-c3cccs3)nc3sc(C#N)c(N)c23)cc1	none
COc1ccc(-c2cc3c(=O)n(CC(=O)NCCCN4CCC(N5CCCCC5)CC4)nc(C)n3n2)cc1	DAX1 inh-1 4.5
COc1cccc(-c2sc3ccc(OC)cc3c2-c2cnc(N3CCOCC3)nc2)c1	hgDAF-12 ag 11 (no result: DAX1 inh-2)
O=C(Nc1ccccc1)Nc1ncc([N+](=O)[O-])s1	DAX1 inh-1 3.7
COC(=O)CSc1nnc(-c2ccc(NS(=O)(=O)c3ccc(C)c(C)c3)cc2)o1	none (no result: DAX1 inh-2)
CN(C)c1ccc(P(=O)(OCc2ccccc2)C(O)c2ccccc2)cc1 (stereo not drawn)	DAX1 inh-2 4.3
CC(C)(C)SCCNC(=O)c1ccccc1	none
CC(C)(C)N(Cc1cc2ccccc2[nH]c1=O)C(=O)c1cccc([N+](=O)[O-])c1	none
O=C(Nc1nc2c(s1)CCCC2)c1cccnc1	none (no result: DAX1 inh-1, hgDAF-12 ag, SMARCA2 act, hcDAF-12 act, ssDAF12 agonist)
Cc1ccc(OCc2cc(C(=O)N(C)C3CCCc4ccccc43)no2)cc1C (stereo not drawn)	hgDAF-12 ag 11, hcDAF-12 act 5.8
CCCCNC(=O)NCCCN1CCN(c2ccc(F)cc2)CC1	none (no result: DAX1 inh-2)
Cc1cc(C)nc(Nc2n[nH]c(-c3ccccc3C)n2)n1	DAX1 inh-2 4.6
O=C(NC1=NCCS1)c1ccc(Cl)cc1	hcDAF-12 act 5.7
CCCCOC(=O)c1nnc(-c2ccccc2)o1	DAX1 inh-2 5.1
CCCc1nc2c(C)cc(Br)cn2c1Cc1cccc(Cl)c1	none (no result: DAX1 inh-2)
C(=N\c1nc2ccccc2n1CCN1CCCCC1)/c1cccs1	none
COc1ccc(OC)c(S(=O)(=O)N2CCCC(C(=O)Nc3c(C)n(C)n(-c4ccccc4)c3=O)C2)c1 (stereo not drawn)	none (no result: DAX1 inh-2)
COc1ccc(-c2noc(C3CCCN(C(=O)Nc4ccc(C)c(F)c4)C3)n2)cc1 (stereo not drawn)	none (no result: DAX1 inh-2)
O=S(=O)(CCc1nc2ccccc2[nH]1)c1ccc(Br)cc1	none
Nc1[nH]c(C(=O)c2ccccc2)c(-c2ccc(Cl)cc2)c1C(=O)c1c[nH]c2ccccc12	none (no result: DAX1 inh-2)
Cc1cc(-c2nc3ccccc3o2)c2ccccc2n1	ssDAF12 agonist 1.2
Cc1nc(-c2ccc(C(=O)N3CCCC3)cc2)cs1	hgDAF-12 ag 11
COc1ccc(NC(=O)C(NC(=O)Cc2cccs2)c2ccc(C)cc2)cc1 (stereo not drawn)	DAX1 inh-2 4.7
Cc1cc(=O)oc2cc(NC(=O)c3ccccc3Cl)ccc12	hgDAF-12 ag 13.2
Cc1cc(C)cc(C(=O)OCCN2CCN(C3CN(Cc4cn(Cc5ccccc5F)nn4)S(=O)(=O)C3)CC2)c1 (stereo not drawn)	none (no result: DAX1 inh-2)
Cc1cc(C(=O)Nc2nc3c(s2)CCCC3)cs1	hcDAF-12 act 6.0
CN1CCN(C(=O)c2cc(=O)c3cc(Cl)cc(Cl)c3o2)CC1	ssDAF12 agonist 2.0
N#C/C(=C/c1ccc(-c2cc([N+](=O)[O-])ccc2Cl)o1)C(N)=O	DAX1 inh-2 9.3
COc1cccc(OCc2cc(C(=O)N(C)Cc3nc(C)cs3)no2)c1	DAX1 inh-1 4.5
c1ccc(NN=C2c3ccccc3-c3ccccc32)cc1	hcDAF-12 act 5.7
COc1cccc(C(=O)Nc2cccc(C(C)=O)c2)c1	none
CN1CCN(CCCNc2nc3ccccc3c3nc(-c4ccccc4)nn23)CC1	none
O=C(O)C1CCCN(C(=O)/C=C/c2ccccc2)CC1 (stereo not drawn)	none (no result: DAX1 inh-2)
Nc1ncccc1OCc1ccc(Br)cc1	hgDAF-12 ag 11
COc1cccc(OC)c1NC(=O)OC1CCC12CCC(c1ccccc1)CC2 (stereo not drawn)	none (no result: DAX1 inh-1, SMARCA2 act, DAX1 inh-2)
CCOC(=O)[C@]12CCCCC/C=C\1N(CCc1ccc(Cl)cc1)C(=O)[C@H]2CC(=O)NCC12CC3CC(CC(C3)C1)C2	none (no result: DAX1 inh-2)

Compound activity (PubChem BioAssay)
